According to PubChem BioAssay (Tox21):
Several values for one entry are separate records, joined by “and”; a condition that tells them apart may be missing. Equal entries are not always repeated. Inconclusive results are not listed. Activity calls are given as the source filed them. Unless noted, the call rests on the fitted dose curve; in most records, active means well fitted curve in the direction sought with a large enough effect in the repeat runs; inconclusive means weak or mixed curves; inactive means no such curve, though single readings can be large; an effect the other way counts as inactive or inconclusive.

Key:
[1] = A CellTox Green Cytotoxicity Assay to monitor cytotoxicity in HEK293 cells - 32 hour (AID 1224881); further: nearly all actives have a fitted effect of over 40% in size; further: potency means the concentration at half of the fitted maximal effect
How it was run: (§1)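 Seeding of HEK293 cells together with cytotoxicity dye preceded a 5 h incubation at 37 C/5% CO2. Test compounds in DMSO were then added and fluorescence monitored across 40 h.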

[2] = A CellTox Green Cytotoxicity Assay to monitor cytotoxicity in HepG2 cells - 0 hour (AID 1224882); further: on the % scale 0 is the no-effect control and ±100 the full control effect; nearly all actives have a fitted effect of over 35% in size
How it was run: (§2)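 Nonlytic assay: viable cells exclude the dye, so fluorescence scales with cell death. HepG2 at 600 cells/well, compounds added after 5 h, signal read across 40 h.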

[3] = A CellTox Green Cytotoxicity Assay to monitor cytotoxicity in HepG2 cells - 32 hour (AID 1224883); further: nearly all actives have a fitted effect of over 50% in size; further: potency means the concentration at half of the fitted maximal effect
How it was run: as §2

[4] = A CellTox Green Cytotoxicity Assay to monitor cytotoxicity in HEK293 cells - 8 hour (AID 1224884); further: nearly all actives have a fitted effect of over 35% in size; further: potency means the concentration at half of the fitted maximal effect
How it was run: as §1

[5] = qHTS RealTime-Glo MT Cell Viability Assay in HepG2 cells - 16 hour (AID 1224885); further: nearly all actives have a fitted effect of over 50% in size; further: potency means the concentration at half of the fitted maximal effect
How it was run: (§3)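 Compound treatment began 5 h after plating HepG2 cells (600/well) with NanoLuc luciferase and prosubstrate. Plates stayed at 37 C for 40 h; luminescence was captured at six time points, 0 h through 40 h.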

[6] = qHTS RealTime-Glo MT Cell Viability Assay in HEK293 cells - 24 hour (AID 1224886); further: nearly all actives have a fitted effect of over 50% in size; further: potency means the concentration at half of the fitted maximal effect; on activity change, negative = cytotoxicity: top concentration of the series differs between compounds; on the % scale 0 is the no-effect control and ±100 the full control effect
How it was run: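 Quantitative high-throughput screen of the Tox21 10K library in HEK293: cells and RealTime-Glo reagents plated together, compound added at 5 h, luminescence monitored through 40 h at 37 C.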

[7] = qHTS RealTime-Glo MT Cell Viability Assay in HEK293 cells - 8 hour (AID 1224887); further: nearly all actives have a fitted effect of over 50% in size; further: potency means the concentration at half of the fitted maximal effect; on activity change, negative = cytotoxicity: top concentration of the series differs between compounds; on the % scale 0 is the no-effect control and ±100 the full control effect
How it was run: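 Tox21 screen in HEK293 using RealTime-Glo MT chemistry, with cells and reagent co-dispensed. Luminescence proportional to viable cell number was captured at intervals during 40 h compound exposure at 37 C.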

[8] = A CellTox Green Cytotoxicity Assay to monitor cytotoxicity in HEK293 cells - 16 hour (AID 1224888); further: nearly all actives have a fitted effect of over 35% in size; further: potency means the concentration at half of the fitted maximal effect; on activity change: on the % scale 0 is the no-effect control and ±100 the full control effect
How it was run: as §1

[9] = qHTS RealTime-Glo MT Cell Viability Assay in HepG2 cells - 0 hour (AID 1224889)
How it was run: as §3

[10] = A CellTox Green Cytotoxicity Assay to monitor cytotoxicity in HepG2 cells - 8 hour (AID 1224890); further: nearly all actives have a fitted effect of over 45% in size; further: potency means the concentration at half of the fitted maximal effect
How it was run: as §2

[11] = qHTS assay to identify small molecule antagonists of the estrogen receptor alpha (ER-alpha) signaling pathway using the BG1 cell line in the presence of 0.1 nM 17-beta-estradiol - cell viability counter screen (AID 1259241); further: nearly all actives have a fitted effect of over 40% in size; further: potency means the concentration at half of the fitted maximal effect
How it was run: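 In this screen, hormone-deprived VM7Luc4E2 cells were seeded at 4,000 per well, dosed with compound and 0.1 nM estradiol final, and incubated 22 hr at 37C and 5% CO2; fluorogenic live-cell protease signal reported viability.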

[12] = qHTS assay to identify small molecule antagonists of the androgen receptor (AR) signaling pathway using the MDA cell line in the presence of 0.5 nM R1881 - cell viability counter screen (AID 1259242); further: nearly all actives have a fitted effect of over 45% in size; further: potency means the concentration at half of the fitted maximal effect
How it was run: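 R1881 at 0.5 nM final stimulated MDA-kb2 cells during 16 hr compound treatment at 37C. Cytotoxicity read: CellTiter-Fluor fluorescence after 30 min.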

[13] = molecular target: Androgen receptor (Homo sapiens) (UniProt P10275); assay: qHTS assay to identify small molecule antagonists of the androgen receptor (AR) signaling pathway using the MDA cell line in the presence of 0.5 nM R1881 (AID 1259243)
How it was run: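 We exposed MDA-kb2 cells to compounds under 0.5 nM R1881 stimulation for 16 hr at 37C and quantified MMTV-driven luciferase by luminescence.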

[14] = molecular target: Estrogen receptor (Homo sapiens) (UniProt P03372); assay: qHTS assay to identify small molecule antagonists of the estrogen receptor alpha (ER-alpha) signaling pathway using the BG1 cell line in the presence of 0.1 nM 17-beta-estradiol (AID 1259244); further: nearly all actives have a fitted effect of over 50% in size; further: potency means the concentration at half of the fitted maximal effect
How it was run: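 VM7Luc4E2; 4xERE-luciferase; 0.1 nM E2 final; 22 h co-incubation, 37C; ONE-Glo luminescence after 30 min at room temperature.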

[15] = qHTS assay to identify small molecule HDAC inhibitors (AID 1259364);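 further: wild-type HCT-116 cells with endogenous class I/II HDAC activity; top concentration of the series differs between compounds; on the % scale 0 is the no-effect control and ±100 the full control effect; nearly all actives have a fitted effect of over 45% in size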
How it was run: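 Relative class I and II HDAC activity is taken from the luminogenic signal in HCT-116 cells, with compound exposure 2 hr and reagent development 30 min at room temperature.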

[16] = qHTS assay to identify small molecule HDAC inhibitors - cell viability counter screen (AID 1259365); further: nearly all actives have a fitted effect of over 50% in size; further: potency means the concentration at half of the fitted maximal effect
How it was run: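 Measured quantity is CellTiter-Glo luminescence from wild-type HCT-116 cells after compound incubation of 2hr at 37C, 5% CO2; reagent developed 30min at room temperature.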

[17] = qHTS assay to identify small molecule agonists of the sonic hedgehog signaling (Shh) pathway - cell viability counter screen (AID 1259366); further: nearly all actives have a fitted effect of over 50% in size; further: potency means the concentration at half of the fitted maximal effect
How it was run: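 In quantitative high-throughput format, 3T3 Gli1-Luc cells were exposed to compounds for 24hr and multiplexed for viability using CellTiter-Fluor, incubated 1hr at 37C before the fluorescence read.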

[18] = qHTS assay to identify small molecule antagonists of the sonic hedgehog signaling (Shh) pathway - cell viability counter screen (AID 1259367); further: nearly all actives have a fitted effect of over 55% in size; further: potency means the concentration at half of the fitted maximal effect
How it was run: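 NIH/3T3-derived Gli1-Luc reporter cells (2,000 per well) rested 4 hr at 37 C, then received DMSO compounds plus conditioned medium. After 23 hr of treatment, CellTiter-Fluor was added for 1 hr at 37C and fluorescence read.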

[19] = qHTS assay to identify small molecule agonists of the sonic hedgehog signaling (Shh) pathway (AID 1259368; calls by dose curve;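 further: NIH/3T3-derived 3T3Gli1-Luc cells carrying a stable Gli1-driven firefly luciferase reporter; series mostly up to about 92 µM; on the % scale 0 is the no-effect control and ±100 the full control effect; nearly all actives have a fitted effect of over 15% in size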)
How it was run: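 Mouse fibroblast (NIH/3T3) reporter cells with stably integrated Gli1-Luc were treated 24 hr with compound; firefly luciferase luminescence served as the read-out.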

[20] = qHTS assay to identify small molecule phospholipidosis (PLD) inducers (AID 1259344; active means well fitted curve in the direction sought with a large enough effect; an effect the other way counts as inactive or inconclusive; further: on the % scale 0 is the no-effect control and ±100 the full control effect)
How it was run: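 HepG2 cells on collagen I, attached 4 h at 37 C, were co-treated with compound and LipidTOX Red dye for 24 h at 37 C, then fixed with paraformaldehyde plus Hoechst 33342 and imaged by high-content microscopy for phospholipid accumulation.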

Sequence of Estrogen receptor (Homo sapiens) (P03372 whole entry, looked up): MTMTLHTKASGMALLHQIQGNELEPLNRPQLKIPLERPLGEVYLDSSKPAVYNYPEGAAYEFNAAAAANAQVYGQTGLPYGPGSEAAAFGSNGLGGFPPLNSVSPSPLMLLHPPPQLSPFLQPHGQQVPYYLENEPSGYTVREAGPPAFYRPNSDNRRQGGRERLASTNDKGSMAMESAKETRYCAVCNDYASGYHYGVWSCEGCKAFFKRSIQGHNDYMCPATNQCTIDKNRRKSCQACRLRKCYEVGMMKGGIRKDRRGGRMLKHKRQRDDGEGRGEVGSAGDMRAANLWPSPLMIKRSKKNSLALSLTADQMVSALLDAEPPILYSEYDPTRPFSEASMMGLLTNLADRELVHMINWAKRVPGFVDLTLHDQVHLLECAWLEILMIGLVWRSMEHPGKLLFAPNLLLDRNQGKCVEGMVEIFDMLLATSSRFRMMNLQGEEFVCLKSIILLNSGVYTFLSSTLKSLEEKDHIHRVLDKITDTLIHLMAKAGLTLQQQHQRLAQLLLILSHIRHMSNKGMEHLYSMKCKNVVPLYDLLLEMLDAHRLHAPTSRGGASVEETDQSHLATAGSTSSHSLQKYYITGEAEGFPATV
Sequence of Androgen receptor (Homo sapiens) (P10275 whole entry, looked up): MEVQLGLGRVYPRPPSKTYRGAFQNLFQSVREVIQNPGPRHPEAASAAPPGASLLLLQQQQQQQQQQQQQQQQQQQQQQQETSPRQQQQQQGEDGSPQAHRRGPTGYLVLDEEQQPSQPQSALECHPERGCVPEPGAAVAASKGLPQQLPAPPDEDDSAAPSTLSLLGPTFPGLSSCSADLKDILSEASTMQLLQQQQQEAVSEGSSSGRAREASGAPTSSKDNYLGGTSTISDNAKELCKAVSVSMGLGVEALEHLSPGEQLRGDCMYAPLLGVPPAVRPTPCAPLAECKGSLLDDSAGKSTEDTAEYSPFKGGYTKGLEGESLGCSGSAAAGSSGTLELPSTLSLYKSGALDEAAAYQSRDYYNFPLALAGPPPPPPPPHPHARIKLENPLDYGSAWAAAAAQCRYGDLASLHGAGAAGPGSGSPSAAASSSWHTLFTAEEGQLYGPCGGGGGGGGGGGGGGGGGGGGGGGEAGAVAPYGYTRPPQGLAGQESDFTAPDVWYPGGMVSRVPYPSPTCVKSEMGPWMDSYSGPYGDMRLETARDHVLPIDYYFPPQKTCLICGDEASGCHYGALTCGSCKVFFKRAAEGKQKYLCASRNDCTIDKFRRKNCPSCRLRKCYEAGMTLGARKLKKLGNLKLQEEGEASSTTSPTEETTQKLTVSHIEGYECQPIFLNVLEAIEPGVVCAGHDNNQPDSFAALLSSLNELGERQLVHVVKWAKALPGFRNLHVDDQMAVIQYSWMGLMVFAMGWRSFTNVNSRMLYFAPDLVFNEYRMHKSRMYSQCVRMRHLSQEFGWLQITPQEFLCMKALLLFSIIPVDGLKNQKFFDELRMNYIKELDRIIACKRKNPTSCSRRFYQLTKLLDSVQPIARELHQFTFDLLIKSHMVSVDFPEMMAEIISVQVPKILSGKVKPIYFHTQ

C=CC(=O)[O][Sn]([CH2]CCC)([CH2]CCC)[CH2]CCC
active: Potency [1] 3.47 µM | Potency [3] 0.692 µM | Potency [4] 21.9 µM | Potency [5] 0.549 µM | Potency [6] 0.436 µM | Potency [7] 871 nM | Potency [8] 24.5 µM | Potency [10] 0.977 µM | Potency [11] 27.3 µM | Potency [12] 1.09 µM | Potency [13] 0.545 µM | Potency [14] 1.72 µM | Potency [16] 19.3 µM | Potency [17] 0.243 µM | Potency [18] 1.09 µM
inactive: Potency [2] | Potency [9] | Potency [15] | Potency [19]

ClCBr
inactive: Potency [1] | Potency [2] | Potency [3] | Potency [4] | Potency [5] | Potency [6] | Potency [7] | Potency [8] | Potency [9] | Potency [10] | Potency [11] | Potency [12] | Potency [14] | Potency [15] | Potency [16] | Potency [17] | Potency [18] | Potency [19]

CCC[CH2][Sn]([CH2]CCC)([CH2]CCC)[O][Sn]([CH2]CCC)([CH2]CCC)[CH2]CCC
active: Potency [1] 0.339 µM | Potency [3] 0.537 µM | Potency [4] 2.14 µM | Potency [5] 0.676 µM | Potency [6] 0.191 µM | Potency [7] 269 nM | Potency [8] 1.7 µM | Potency [10] 0.676 µM | Potency [12] 0.533 µM | Potency [13] 0.189 µM | Potency [14] 0.377 µM | Potency [17] 0.212 µM | Potency [18] 0.377 µM
inactive: cytotoxicity [2] 5.3% [at 6.97 µM] | activity change, negative = cytotoxicity [9] 23.4% [at 6.97 µM] | activity change, negative = cytotoxicity [11] -23.5% [at 8.39 µM] | activity change, negative = inhibition [15] 2.24% [at 8.39 µM] | activity change [19] -10.2% [at 8.39 µM, stronger effect = higher value]

O=c1c2ccccc2c(=O)c2c1cc(Cl)c1[nH]c3c([nH]c12)c(Cl)cc1c(=O)c2ccccc2c(=O)c13
inactive: Potency [1] | Potency [2] | Potency [3] | Potency [4] | Potency [5] | Potency [6] | Potency [7] | Potency [8] | Potency [9] | Potency [10] | Potency [11] | Potency [12] | Potency [14] | Potency [15] | Potency [16] | Potency [17] | Potency [18] | Potency [19]

ClC1=C(Cl)[C@]2(Cl)[C@H]3[C@H]([C@@H]4C=C[C@H]3C4)[C@@]1(Cl)C2(Cl)Cl
inactive: Potency [2] | Potency [9] | Potency [11] | Potency [12] | Potency [14] | Potency [15] | Potency [16] | Potency [18] | Potency [19]
active: Potency [1] 54.9 µM and 49 µM | Potency [3] 54.9 µM | Potency [4] 54.9 µM | Potency [5] 49 µM | Potency [6] 43.6 µM | Potency [7] 43.6 µM and 38.9 µM | Potency [8] 54.9 µM and 49 µM | Potency [10] 54.9 µM

CC[C@H](C)[C@H]1O[C@]2(C=C[C@@H]1C)C[C@@H]1C[C@@H](C/C=C(\C)[C@@H](O[C@H]3C[C@H](OC)[C@@H](O[C@H]4C[C@H](OC)[C@@H](NC)[C@H](C)O4)[C@H](C)O3)[C@@H](C)/C=C/C=C3\CO[C@@H]4[C@H](O)C(C)=C[C@@H](C(=O)O1)[C@]34O)O2
inactive: Potency [2] | Potency [9] | Potency [15] | Potency [19]
active: Potency [1] 12.3 µM | Potency [3] 11 µM | Potency [4] 13.8 µM | Potency [5] 12.3 µM | Potency [6] 5.49 µM | Potency [7] 8710 nM | Potency [8] 15.5 µM | Potency [10] 17.4 µM | Potency [11] 15.4 µM | Potency [12] 17.2 µM | Potency [14] 10.9 µM | Potency [16] 48.6 µM | Potency [17] 12.2 µM | Potency [18] 13.7 µM

CN1[C@@H]2CC[C@H]1CC(O)C2 (stereo not given in full)
inactive: Potency [1] | Potency [2] | Potency [3] | Potency [4] | Potency [5] | Potency [6] | Potency [7] | Potency [8] | Potency [9] | Potency [10] | Potency [11] | Potency [12] | Potency [14] | Potency [15] | Potency [16] | Potency [17] | Potency [18] | Potency [19]

O=[N+]([O-])c1ccccc1-c1ccccc1
inactive: Potency [1] | Potency [2] | Potency [3] | Potency [4] | Potency [5] | Potency [6] | Potency [7] | Potency [8] | Potency [9] | Potency [10] | Potency [11] | Potency [12] | Potency [14] | Potency [15] | Potency [16] | Potency [18] | Potency [19]

O=C(O)[C@H](O)[C@@H](O)C(=O)O
inactive: Potency [1] | Potency [2] | Potency [3] | Potency [4] | Potency [5] | Potency [6] | Potency [7] | Potency [8] | Potency [9] | Potency [10] | Potency [11] | Potency [12] | Potency [14] | Potency [15] | Potency [16] | Potency [17] | Potency [18] | Potency [19]

Clc1ccc(C2(Cn3cncn3)OCCO2)c(Cl)c1
inactive: Potency [1] | Potency [2] | Potency [3] | Potency [4] | Potency [5] | Potency [6] | Potency [7] | Potency [8] | Potency [9] | Potency [10] | Potency [11] | Potency [12] | Potency [14] | outcome [20] | Potency [15] | Potency [16] | Potency [17] | Potency [18] | Potency [19]

Cc1cnc2c(C(=O)O)c(Cl)ccc2c1
inactive: Potency [1] | Potency [2] | Potency [3] | Potency [4] | Potency [5] | Potency [6] | Potency [7] | Potency [8] | Potency [9] | Potency [10] | Potency [11] | Potency [12] | Potency [14] | Potency [15] | Potency [16] | Potency [17] | Potency [18] | Potency [19]

Oc1ccc(Cl)c(Cl)c1
inactive: Potency [1] | Potency [2] | Potency [3] | Potency [4] | Potency [5] | Potency [6] | Potency [7] | Potency [8] | Potency [9] | Potency [10] | Potency [11] | Potency [12] | Potency [14] | Potency [15] | Potency [16] | Potency [17] | Potency [18]
